Sampled rows, rich in hits. Any-hit rate of the full collection: about 1.8%.
Mot1-301 SUMO: yeast Mot1-301 growth rescue at high temperature, primary screen, SUMOylation pathway inhibitor project, S. cerevisiae, ATP luminescence, 38.5C | 1% of 320,000 active | growth rescue, % at 18.8 µM | S. cerevisiae Mot1-301 growth rescue; percent above DMSO median, 100 means doubled;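 active = every valid replicate shows activation above 250% relative to neutral control wells; inactive = the rest, any valid replicate at or below 250%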;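 also: OY570 slx delta 5 strain wells were the positive control but not used for scaling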
aDG glyco up: activators of alpha-DG glycosylation, primary screen, uHTS, Pro5-aDG cells, AlphaScreen | alpha-DG glycosylation AlphaScreen (IIH6); 0% Pro5, 100% B10-LARGE cell signal | activation, % at 10 µM | 0.22% of 360,000 active | AID 624168, 2012;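 active = activation of at least 8% versus controls, or a plate z-score of at least 8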;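 also: Pro5 are CHO cells carrying HIG-tagged alpha-DG that lacks glycosylation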
A1 inh: caspase 3/7 activation in MEF A1-2A-BIM cells, primary screen, A1 inhibitor project, cell-based, luminescence, HTS; Caspase-Glo 3/7 luminescence, 3 h; percent of clofoctol response, vehicle zero; caspase activation, % (no concentration beside the values); 0.066% of 330,000 active;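 active = over half of replicate activation scores above 10%, or exactly half above 10 with the replicate mean above 10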
ARNT TACC3 PPI: disruptors of ARNT/TACC3 protein interaction, primary screen, biochemical, AlphaScreen, single concentration. Transforming acidic coiled-coil-containing protein 3 (Homo sapiens), Q9Y6A5. AlphaScreen His-ARNT PAS-B/GST-TACC3 binding, luminescence; TACC3 fragment carries E629A point mutation. inhibition, % at 9.99 µM. 0.66% of 390,000 active. AID 623870, 2012;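 active = mean inhibition of replicates at least 50% and at least half of replicates each reaching 50%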;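 also: 0% = complete ARNT plus TACC3 wells and 100% = ARNT alone without TACC3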
AI-2 QS mod: Vibrio harveyi AI-2 quorum sensing modulators, primary screen, JMH597 strain, luminescence/OD600 ratio | 0.4% of 300,000 active | activity change, % at 7.5 µM | Vibrio harveyi JMH597 AI-2 luminescence/OD600 ratio, 9 h; hits give low values; strain lacks LuxN and CqsS sensors; 0 = neutral-control median; in the data active = activity change below about -75%, passing the limit was not always enough;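 also: luminescence divided by OD600 gain over 9 h not by final OD600 alone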
The depositor's hits bear a star; ? = inconclusive; nt = no result given; + = active, no number.

SMILES | Mot1-301 SUMO | aDG glyco up | A1 inh | ARNT TACC3 PPI | AI-2 QS mod
O=C(NC(=S)Nc1ccc(S(=O)(=O)Nc2nccs2)cc1)c1ccc(Br)o1 | -9 | 0 | 1 | 52* | 12
Cc1noc(C)c1S(=O)(=O)Nc1cccc2c1O[C@H](CN(C)C(=O)NC1CCCCC1)[C@H](C)CN([C@@H](C)CO)C2=O | nt | nt | nt | -1 | nt
Nc1nc(CN2CCCCCC2)nc(Nc2ccc(F)cc2)n1 | nt | 0 | 0 | 48* | 15
O=S(=O)(c1cccs1)N1CCN(c2ncccn2)CC1 | + | 0 | 0 | 20 | 20
CCC(=O)Nc1ccc2c(c1)C(=O)N(C)[C@H]1CC[C@H](CC(=O)NC3CCCC3)O[C@@H]1CO2 | nt | nt | nt | 1 | nt
Cc1cccc[n+]1CC(=O)Nc1ccccc1 | -20 | 0 | -1 | nt | -5
N/C(=N\OC(=O)CC1CCCCC1)c1ccc(Br)cc1 | 1 | 0 | 0 | -10 | 29
Cc1ccc(OCC(=O)NCCNC(=O)c2ccco2)cc1 | 348* | 0 | 0 | -9 | 33
COc1ccc(-c2nc3ccccc3[nH]2)cc1 | -42 | 0 | -8 | 1 | 9
O=c1[nH]c(-c2ccccn2)nc(C(F)(F)F)c1Br | 16 | 4 | 0 | 63* | ?
O=[N+]([O-])/C=C/c1cn(Cc2ccc(Cl)cc2)c2ccccc12 | 270 | 0 | 9.1* | 3 | -7
COc1ccccc1N(CC(=O)N/N=C/c1c(O)ccc2ccccc12)S(C)(=O)=O | 19 | 0 | 0 | 83* | 19
S=C1NC2(CCCCC2)NN1c1ccccc1 | 364* | 0 | 0 | -9 | 22
CC1(C(=O)Nc2nnc(SCc3ccccc3)s2)Cc2ccccc2C(=O)O1 (stereo unspecified) | 29 | 0 | 0 | -3 | 16
COC1=C(Nc2ccccc2)C(=O)c2ccccc2C1=O | -10 | 3 | 0 | 46* | -7
C/C=C/c1cccc(-c2nc(C(=O)NCc3ccncc3)cc3c2[C@H](CCO)N([S@@](=O)C(C)(C)C)C3)c1 | nt | nt | nt | 52* | nt
Cc1ccccc1Nc1c(-c2ccccn2)nc2ccccn12 | -4 | 1 | 0 | 59* | 73
COc1ccccc1OCc1ccc(C(=O)N(C)c2ccccc2)o1 | 3 | 0 | 1 | 2 | 14
CCn1c(-c2ccco2)nc2ccccc21 | -4 | 0 | -1 | 2 | 5
Cn1c2ccccc2c(=O)c2ccc(C#CC3(O)CCCCC3)cc21 | 89 | -1 | -2 | -24 | 38
CCCN1CCc2c(sc(NC(=O)c3ccc(S(=O)(=O)N4CCN(C(=O)OCC)CC4)cc3)c2C(N)=O)C1 | -30 | 12* | 1 | -5 | 23
O=C(NCCCl)C1Cc2c(ccc3ccccc23)O1 (stereo unspecified) | + | 2 | 0 | -27 | -7
Cc1ccc([C@@H]2CC=C(C(=O)O)[C@H](c3cccc(Cl)c3)N2S(=O)(=O)c2ccccc2C)cc1 | 295* | 0 | 0 | -5 | nt
CCC(=O)N1C[C@H](O)COC[C@@H]2O[C@@H](CC(=O)NCc3cc(F)cc(F)c3)CC[C@H]21 | nt | nt | nt | -6 | nt
O=C(N/N=C/c1ccccn1)c1cccc(NC(=O)c2ccccc2Cl)c1 | 10 | 0 | 2 | 63* | 13
SMILES | Mot1-301 SUMO | aDG glyco up | A1 inh | ARNT TACC3 PPI | AI-2 QS mod
COc1ccc(Br)cc1C(C[N+](=O)[O-])c1c(N)n(C)c(=O)n(C)c1=O (stereo unspecified) | 330* | 0 | 0 | -5 | nt
Clc1nssc1=Nc1ccccc1 | nt | 0 | nt | -4 | nt
O=C1c2ccsc2SCCN1Cc1c(F)cccc1Cl | 31 | 0 | 1 | 0 | 4
COc1ccc(C(c2c(O)nc(SC)n(C)c2=O)c2c(O)nc(SC)n(C)c2=O)cc1O | -21 | 0 | 0 | -8 | -89*
CCOC(=O)c1cc2c(c(-c3cccc(-c4cccc(OC)c4)c3)n1)[C@@H](CCO)N(S(=O)C(C)(C)C)C2 (stereo partly specified) | nt | nt | nt | 55* | nt
Cc1c(C(=O)Nc2nc(-c3ccccn3)cs2)oc2ccccc12 | 47 | 1 | -1 | nt | nt
CCCNC(=O)C1(CC2CC(c3ccccc3)=NO2)CCN(C(=O)C2(C)CC2)CC1 (stereo unspecified) | 355* | 0 | 0 | -2 | 13

Assay outcomes (PubChem)
